Compound activity deposited in PubChem by The Scripps Research Institute Molecular Screening Center.
Shown are actives, neighbours in structure and some others; about 1.6% of the full set was active somewhere.
HTR5A ag = counter-screen for OPRM1-OPRD1 agonists: human HTR5A agonism; P47898; HTR5A agonist assay, luminescence, cell-based; activation, % at 9.3 µM; hit rate 0.61% among 340,000; AID 504692; in the data active = activation mostly above about 9.5%, no sharp cut-off; inactive = mostly below about 7.6%;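 also: 0% = cells with vehicle only and 100% = reference agonist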
HTR2A ag = agonists of mouse serotonin 5-HT2A receptor (HTR2A). CHO-K1 mHTR2A beta-arrestin complementation, luminescence; percent of 30 µM serotonin response. AID 624169. activation, % at 7.6 µM. P35363. hit rate 0.66% among 360,000;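 active = activation above a run cutoff, the mean activation of all tested compounds plus 3 SD, cut at about 14% in these data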;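 also: 0% = plate median of compound wells and 100% = 30 µM serotonin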
OPRM1-OPRD1 ag = agonists of human mu-delta opioid receptor heterodimerization | cells, OPRM1-OPRD1 heterodimerization, luminescence | activation, % at 9.3 µM | hit rate 0.3% among 340,000 | AID 504326; in the data active = activation above about 18%;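 also: 0% = vehicle-treated cells and 100% = reference agonist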
Target sequence (P35372 whole entry, looked up): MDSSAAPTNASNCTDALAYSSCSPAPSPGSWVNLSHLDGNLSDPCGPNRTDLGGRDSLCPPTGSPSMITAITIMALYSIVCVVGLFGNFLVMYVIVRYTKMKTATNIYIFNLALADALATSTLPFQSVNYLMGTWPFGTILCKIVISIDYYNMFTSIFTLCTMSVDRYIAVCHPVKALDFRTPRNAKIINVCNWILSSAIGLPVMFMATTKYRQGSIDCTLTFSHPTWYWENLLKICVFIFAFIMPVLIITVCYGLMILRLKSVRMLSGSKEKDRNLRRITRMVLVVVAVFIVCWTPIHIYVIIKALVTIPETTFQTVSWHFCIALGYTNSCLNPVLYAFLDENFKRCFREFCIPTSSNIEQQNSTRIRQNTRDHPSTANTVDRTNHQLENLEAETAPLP
Target sequence (P41143 whole entry, looked up): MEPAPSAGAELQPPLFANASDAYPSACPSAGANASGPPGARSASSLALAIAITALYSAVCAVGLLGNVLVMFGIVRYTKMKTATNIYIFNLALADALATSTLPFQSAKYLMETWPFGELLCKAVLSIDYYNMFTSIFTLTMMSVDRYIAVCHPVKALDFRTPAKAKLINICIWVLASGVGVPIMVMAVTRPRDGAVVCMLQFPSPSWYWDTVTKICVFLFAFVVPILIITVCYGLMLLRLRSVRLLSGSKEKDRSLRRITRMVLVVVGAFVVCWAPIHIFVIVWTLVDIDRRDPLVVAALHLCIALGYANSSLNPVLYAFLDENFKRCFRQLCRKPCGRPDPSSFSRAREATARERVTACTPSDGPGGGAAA
OPRM1-OPRD1 inv = mu-delta opioid heterodimer inverse agonism. AID 504357. inhibition, % at 9.3 µM. P35372+P41143. cell-based MOR-DOR heterodimer luminescence. hit rate 0.21% among 340,000; in the data active = inhibition above about 22%, passing the limit was not always enough;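 also: 0% = cells with DMSO and 100% = wells without cells with DMSO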
HTR5A inv ag = counter-screen for OPRM1-OPRD1 inverse agonists: human HTR5A inverse agonism | hit rate 0.083% among 340,000 | P47898 | inhibition, % at 9.3 µM | HTR5A cell line, luminescence | AID 504634; in the data active = inhibition mostly above about 23%, no sharp cut-off; inactive = mostly below about 18%;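 also: 0% = cells with DMSO and 100% = no-cell wells with DMSO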
MOR ag counter = OPRM1 agonism in mouse HTR2A counterscreen; U2OS OPRM1 beta-arrestin PathHunter, luminescence; DMSO 0%, DAMGO 9.3 µM 100%; hit rate 5.3% among 2,300; activation, % at 9.3 µM; shares compounds with HTR2A ag;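 active = mean activation above the mean of DMSO-only wells plus 3 SD, cut at about 0.5% in these data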
HTR2A ag conf = mouse HTR2A agonism confirmed | hit rate 19% among 2,300 | CHO-K1 PathHunter beta-arrestin recruitment, luminescence; DMSO 0%, 30 µM serotonin 100% | shares compounds with HTR2A ag | AID 624381 | activation, % at 7.6 µM;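 active = mean activation across triplicates above the hit threshold derived in the original primary screen, cut at about 15% in these data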
An asterisk follows results filed as active; / = no result shown.

SMILES | HTR5A ag | HTR2A ag | OPRM1-OPRD1 ag | OPRM1-OPRD1 inv | HTR5A inv ag | MOR ag counter | HTR2A ag conf
O=C(Nc1ccc(F)cc1)Oc1ccc[nH]c1=O | 0 | 15* | -1 | 7 | -1 | 0 | -2
CSc1nc(C)c(C(=O)Nc2ccccc2)c(-c2ccco2)c1C#N | 5 | 16* | -3 | 15 | -6 | 0 | -3
CCC(=O)N1CCCC(C)(C(=O)Nc2ccc(C)c(C)c2)C1 (stereo not drawn) | / | 17* | / | / | / | 0 | -1
COc1ccc(N2C(=O)c3ccccc3NC(=O)C2C(=O)NCc2ccco2)cc1 (stereo not drawn) | / | 4 | / | / | / | / | /
COc1ccccc1N1CCN(C(=O)CSc2nc3ccccc3[nH]2)CC1 | 1 | 15* | 0 | 2 | 11 | 0 | 0
CCOC(=O)C1CCN(c2nc(C)cc(C)c2C#N)CC1 | -1 | 16* | 0 | 0 | 3 | 0 | -3
CC1CC(=O)Nc2ccccc2N1C(=O)COc1ccccc1C(N)=O (stereo not drawn) | / | 8 | / | / | / | / | /
CC(C)(C)n1c(O)c2n(c1=O)Cc1ccccc1N=C2c1ccccc1 | / | -4 | / | / | / | / | /
CN(CC(=O)Nc1ccc(Cl)cc1)CC(=O)N1CCc2ccccc21 | / | 17* | / | / | / | 0 | 2
COc1ccc2c(c1)OC(=O)CC2c1ccccc1OC (stereo not drawn) | 2 | 16* | -2 | 10 | -8 | 0 | -3
COc1ccc(NC(=S)N(CCc2c(C)[nH]c3ccc(C)cc23)Cc2ccco2)cc1 | -3 | 23* | -1 | 3 | 8 | 0 | -3
CCOC(=O)c1c(O)c2c(n(Cc3ccco3)c1=O)CCCC2 | 3 | 15* | 4 | -21 | -58 | 0 | 6
CCCCCCCCN1C(=O)[C@H](CC(=O)NCC2CCCCC2)C[C@@]2(C(=O)OC)CCCCC=C12 | / | -6 | / | / | / | / | /
CC(C)(C)c1csc(NC(=O)c2c(F)c(F)c(F)c(F)c2F)n1 | 4 | 17* | 0 | 0 | -15 | 0 | 15*
Cc1cccc(NS(=O)(=O)c2ccc(C(=O)N3CCN(c4ccccc4O)CC3)cc2)c1C | 2 | 16* | 1 | -2 | -4 | 0.5* | 5
COc1ccc(CCNC(=O)C(=O)NCC2CCCN2S(=O)(=O)c2ccccc2)cc1 (stereo not drawn) | 5 | 16* | -1 | 4 | -13 | 0 | 0
Cc1[nH]c2ccccc2c1C(=O)COC(=O)C1CC(O)CN1S(=O)(=O)c1ccc(Cl)cc1 (stereo not drawn) | 2 | 15* | 2 | -9 | -6 | 0 | 5
Cc1cc(N2CCN(c3ccc(C(F)(F)F)cc3[N+](=O)[O-])CC2)c2ccccc2n1 | 1 | -6 | -2 | 10 | -11 | / | /
CCN(CC)C(=O)C1=C(C)N(CCCOC)C(=O)C(CC(=O)NC2CCCCC2)C1 (stereo not drawn) | / | 6 | / | / | / | / | /
Cc1cccc(C(=O)Nc2ccc(S(=O)(=O)N3CCOCC3)cc2)c1[N+](=O)[O-] | 2 | -3 | -2 | 9 | -9 | / | /
CCn1c(C)nc2cc(C(=O)N/N=C/c3cccc(OC)c3O)ccc21 | 7 | 6 | -2 | 12 | -20 | / | /
Cc1cc(C)cc(NC(=O)C(C)N2C(=O)c3ccccc3C2=O)c1 (stereo not drawn) | 7 | 20* | 0 | -2 | 14 | 0 | -2
C[C@@H]1CCCCO[C@H](CN(C)Cc2ccc(C(F)(F)F)cc2)[C@@H](C)CN([C@H](C)CO)C(=O)c2cc(NS(=O)(=O)c3cn(C)cn3)ccc2O1 | / | -1 | / | / | / | / | /
CCCN(CCC)CC(=O)NCC1(c2ccccc2)CCOCC1 | 3 | 17* | 2 | -11 | -6 | 0.5* | 5
CC1(Oc2cccc(C#N)c2)CCN(Cc2ccccc2OC(F)F)C1 (stereo not drawn) | / | -5 | / | / | / | / | /
SMILES | HTR5A ag | HTR2A ag | OPRM1-OPRD1 ag | OPRM1-OPRD1 inv | HTR5A inv ag | MOR ag counter | HTR2A ag conf
CN(C)C(=O)c1snnc1-c1ccccc1 | 2 | 18* | -2 | 10 | -5 | 0 | -2
CCc1ccc(CNC(=O)C(=O)NCC2CCCO2)cc1 (stereo not drawn) | 2 | -5 | 1 | -3 | -6 | / | /
COc1ccc(OC)c(S(=O)(=O)N(C)CC(=O)Nc2ccccc2OC)c1 | -4 | 16* | -4 | 21 | 11 | -1 | -5
CCCCOCCCNC(=O)C[C@@H]1C[C@@]2(C(=O)OCC)CCC=C2N(Cc2ccc3c(c2)OCO3)C1=O | / | 3 | / | / | / | / | /
COc1ccc(NC(=O)C2(C)Cc3c(-c4ccc5c(c4)OCO5)ccnc3O2)cn1 (stereo not drawn) | / | -2 | / | / | / | / | /
CC(=O)NCC1COc2ccccc2O1 (stereo not drawn) | 7 | 12 | -2 | 12 | -30 | / | /
CC1(OC(=O)C2CCCC2)C(=O)C=C2C=C(c3ccsc3)N(C3CC3)C=C2C1=O (stereo not drawn) | -3 | 15* | 5 | -29 | -2 | 0 | -6
CSc1ccccc1OCc1cc(C(=O)N2CCC[C@H]2C(N)=O)no1 | -3 | 15* | -2 | 13 | 10 | 0 | 3
CCOC(=O)C1(C)CCCCCN1C(=O)c1ccccc1F (stereo not drawn) | / | 7 | / | / | / | / | /
CC(C)(C)c1ccc(CC(=O)N2CCC2(C)C(=O)Nc2cnc3ccccc3c2)cc1 (stereo not drawn) | / | 9 | / | / | / | / | /
O=C1NC[C@H](CCCCN2CCN(CCc3ccc(O)cc3)C(=O)C2=O)N(CCC2CCCCC2)C1=O | / | 1 | / | / | / | / | /
CC[C@@H]1C=C(C(=O)O)[C@H](c2ccc(Cl)cc2)N1S(=O)(=O)c1ccc(C)cc1 | 0 | 17* | -2 | 9 | 1 | -1 | -1
O=C(CN1C(=O)C2CC=CCC2C1=O)Nc1nc2ccccc2s1 (stereo not drawn) | 3 | 16* | 0 | 2 | 20 | -1 | -2
CCOC(=O)Cn1c(COc2ccccc2OC)[n+](C)c2ccccc21 | / | -3 | / | / | / | / | /
CCOc1ccc(NC(=S)N2CCN(S(=O)(=O)c3ccc(C)cc3)CC2)cc1 | -8 | 7 | -1 | 3 | 20 | / | /
CC1CCN=C(N)S1 (stereo not drawn) | 0 | 16* | -2 | 9 | -18 | 0 | 0
OC(c1ccccc1)c1nc(-c2ccc(F)c(Cl)c2)cs1 (stereo not drawn) | / | -1 | / | / | / | / | /
CCCC[C@@H]1C=C(C(=O)O)[C@H](c2ccc3c(c2)OCO3)N1S(=O)(=O)c1ccc(C)cc1 | 3 | 16* | -1 | 4 | -11 | 1.3* | 6
Cc1oc(-c2ccccc2Cl)nc1CN(Cc1ccccn1)C[C@@H]1CCC(=O)N1 | 0 | -1 | -1 | 10 | 8 | / | /
COc1cc(Nc2ccn3nccc3n2)cc(OC)c1OC | / | 4 | / | / | / | / | /
